Measurements from PubChem BioAssay (Tox21).
Records with an inconclusive call do not appear. Calls of active or inactive are those of the source. Unless noted, calls come from the whole dose curve; as a rule, active = well fitted curve in the direction sought with a large enough effect in the repeat runs; inconclusive = weak or mixed curves; inactive = no such curve, though single readings can be large; an effect the other way counts as inactive or inconclusive.

Columns and labels:
[1] = qHTS assay to identify aromatase inhibitors - cell viability counter screen (AID 743084);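 note: cells stimulated with testosterone during compound exposure; nearly all actives have a fitted effect of over 55% in size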
[2] = biological target: Aryl hydrocarbon receptor (Homo sapiens) (UniProt P35869); test: qHTS assay to identify small molecule that activate the aryl hydrocarbon receptor (AhR) signaling pathway (AID 743085); note: nearly all actives have a fitted effect of over 15% in size; note: potency is the fitted concentration of half-maximal effect;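 for activation: HG2L7.5c1 human HepG2 liver cells with stably integrated DRE-driven firefly reporter; series mostly up to about 70 µM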
Summary of the method: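 Stably transfected human liver carcinoma cells (HG2L7.5c1; 20 DRE-firefly luciferase) were incubated 5 h, dosed, and kept 24 h at 37C. Agonism was scored from increased luciferase luminescence.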

[3] = biological target: Peroxisome proliferator-activated receptor gamma (Homo sapiens) (UniProt P37231); test: qHTS assay to identify small molecule agonists of the peroxisome proliferator-activated receptor gamma (PPARg) signaling pathway (AID 743094; active = well fitted activation curve with a large enough effect in the signal ratio in the repeat runs, not every such curve was filed as active; the % refers to the signal ratio)
Summary of the method: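 Cells from the PPARg UAS-bla HEK293H line are plated and incubated 5 h at 37C. Compounds in DMSO are pinned in and left 17 h at 37C. LiveBLAzer B/G substrate is then added for 1 h at room temperature before fluorescence is measured.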

[4] = qHTS assay to identify small molecule phospholipidosis (PLD) inducers (AID 1259344; active = well fitted curve in the direction sought with a large enough effect; an effect the other way counts as inactive or inconclusive)
Summary of the method: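 Phospholipid accumulation was scored by imaging: fixed, Hoechst-counterstained HepG2 cells stained with LipidTOX Red after 24 h compound exposure at 37 C. Read-outs were pit count and pit intensity per well or per cell, with amiodarone and DMSO controls.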

[5] = biological target: Nuclear receptor subfamily 1 group I member 2 (Rattus norvegicus) (UniProt Q9R1A7); test: Rat pregnane X receptor (rPXR) activation by small molecules, qHTS assay (AID 1346983); conditions: rPXR luciferase reporter cells, One-Glo luminescence, 24 h; max activation: hits give high values; note: nearly all actives have a fitted effect of over 20% in size
Summary of the method: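 Luminescent readout (One-Glo luciferase, 30 min room temperature) followed 24 hr compound treatment at 37 C of rPXR cells plated 2,000 per well and preincubated 5hr; qHTS format with compounds delivered in DMSO.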

[6] = biological target: Nuclear receptor subfamily 1 group I member 2 (Homo sapiens) (UniProt O75469); test: CYP3A4 induction through human pregnane X receptor (PXR) by small molecules, qHTS assay (AID 1346984); note: nearly all actives have a fitted effect of over 40% in size; note: potency is the fitted concentration of half-maximal effect
Summary of the method: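 Quantitative HTS in DPX-2 cells, i.e. HepG2 transfected with PXR response element and CYP3A4-promoter luciferase. Compounds in DMSO incubated 24hr at 37C; then P450-Glo CYP3A4 substrate, 3uM final, 3hr; One-Glo luminescence.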

[7] = qHTS assay to identify small molecule that activate the aryl hydrocarbon receptor (AhR) signaling pathway - cell viability counter screen (AID 743086);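 note: HepG2 liver cells carrying the AhR DRE luciferase reporter; series mostly up to about 70 µM; nearly all actives have a fitted effect of over 45% in size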
Summary of the method: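 Cytotoxicity counter screen: CellTiter-Fluor signal (30 min, 37 C) in 4000 HepG2 cells/well carrying the DRE-luciferase reporter, following 24 h compound exposure at 37 C.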

[8] = biological target: Nuclear receptor subfamily 1 group I member 2 (Homo sapiens) (UniProt O75469); test: Human pregnane X receptor (PXR) activation by small molecules, qHTS assay (AID 1346985); note: nearly all actives have a fitted effect of over 40% in size; note: potency is the fitted concentration of half-maximal effect
Summary of the method: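 DPX-2 cells (HepG2 co-transfected with a PXR response element and a CYP3A4-promoter luciferase construct) were seeded at 2,000 per well, rested 5 hr at 37C, then exposed to DMSO-dissolved compounds for 24 hr. Activation was read as luciferase luminescence.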
% is set by controls: 0 for no effect and ±100 for the full control effect.

Nuclear receptor subfamily 1 group I member 2 (Rattus norvegicus), sequence (Q9R1A7 whole entry, looked up): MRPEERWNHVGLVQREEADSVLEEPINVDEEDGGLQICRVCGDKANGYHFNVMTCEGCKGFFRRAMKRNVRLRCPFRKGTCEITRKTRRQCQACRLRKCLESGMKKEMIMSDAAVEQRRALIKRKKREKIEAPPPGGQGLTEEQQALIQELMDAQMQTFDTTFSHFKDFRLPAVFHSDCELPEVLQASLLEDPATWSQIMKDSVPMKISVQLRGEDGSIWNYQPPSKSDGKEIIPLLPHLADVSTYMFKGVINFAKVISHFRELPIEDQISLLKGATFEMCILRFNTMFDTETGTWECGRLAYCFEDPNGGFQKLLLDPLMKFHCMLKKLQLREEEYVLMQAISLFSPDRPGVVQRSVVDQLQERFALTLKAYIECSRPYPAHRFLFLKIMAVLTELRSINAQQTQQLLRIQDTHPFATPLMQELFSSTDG
Peroxisome proliferator-activated receptor gamma (Homo sapiens), sequence (P37231 whole entry, looked up): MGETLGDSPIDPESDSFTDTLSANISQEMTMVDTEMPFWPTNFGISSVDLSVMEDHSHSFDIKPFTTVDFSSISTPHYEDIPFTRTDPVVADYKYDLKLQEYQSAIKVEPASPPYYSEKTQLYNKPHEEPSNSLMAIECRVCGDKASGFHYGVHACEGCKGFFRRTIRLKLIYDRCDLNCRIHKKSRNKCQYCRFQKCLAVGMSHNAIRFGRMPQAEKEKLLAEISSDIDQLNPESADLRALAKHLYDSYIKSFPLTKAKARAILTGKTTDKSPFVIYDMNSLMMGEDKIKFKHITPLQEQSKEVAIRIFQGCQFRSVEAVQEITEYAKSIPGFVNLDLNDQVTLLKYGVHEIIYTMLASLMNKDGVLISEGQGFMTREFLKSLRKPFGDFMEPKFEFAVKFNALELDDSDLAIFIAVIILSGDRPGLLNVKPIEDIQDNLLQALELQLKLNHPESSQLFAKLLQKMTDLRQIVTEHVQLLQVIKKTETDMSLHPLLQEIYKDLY
Aryl hydrocarbon receptor (Homo sapiens), sequence (P35869 whole entry, looked up): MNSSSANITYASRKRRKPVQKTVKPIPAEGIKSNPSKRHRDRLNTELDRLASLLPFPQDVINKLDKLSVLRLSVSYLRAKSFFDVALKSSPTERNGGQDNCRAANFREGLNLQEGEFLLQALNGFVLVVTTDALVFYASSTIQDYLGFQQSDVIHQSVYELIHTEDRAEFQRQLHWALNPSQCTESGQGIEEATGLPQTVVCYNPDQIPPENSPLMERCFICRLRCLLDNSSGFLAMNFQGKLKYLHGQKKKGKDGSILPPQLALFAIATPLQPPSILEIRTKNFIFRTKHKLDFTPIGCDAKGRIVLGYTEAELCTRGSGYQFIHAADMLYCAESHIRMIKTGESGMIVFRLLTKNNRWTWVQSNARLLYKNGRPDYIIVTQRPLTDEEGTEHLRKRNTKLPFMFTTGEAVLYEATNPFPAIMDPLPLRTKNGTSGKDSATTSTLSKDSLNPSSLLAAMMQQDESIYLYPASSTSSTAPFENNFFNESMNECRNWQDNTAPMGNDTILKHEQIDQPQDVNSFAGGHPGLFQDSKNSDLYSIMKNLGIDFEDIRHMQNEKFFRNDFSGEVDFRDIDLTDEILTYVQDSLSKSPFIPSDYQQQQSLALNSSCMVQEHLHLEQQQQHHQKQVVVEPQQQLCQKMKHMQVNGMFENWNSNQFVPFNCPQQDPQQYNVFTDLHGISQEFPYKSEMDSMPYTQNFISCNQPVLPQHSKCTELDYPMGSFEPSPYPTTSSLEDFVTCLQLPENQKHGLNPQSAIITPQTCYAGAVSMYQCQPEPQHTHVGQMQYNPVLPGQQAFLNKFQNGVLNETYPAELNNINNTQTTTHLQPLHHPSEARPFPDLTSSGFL

CCCCC(=O)O[C@H]1CC[C@H]2[C@@H]3CCc4cc(O)ccc4[C@H]3CC[C@]12C
inactive: Potency [1] | Potency [2] | Potency [3] | Potency [4] | max activation [5] -1.73% | Potency [6]

CCOC(=O)[C@@H](N)CS
inactive: Potency [1] | Potency [2] | Potency [7] | Potency [3] | Potency [4] | max activation [5] -2.02% | Potency [6]

NC(=O)OCC(O)COc1ccc(Cl)cc1 (stereo unspecified)
inactive: Potency [1] | Potency [2] | Potency [7] | Potency [3] | Potency [4] | max activation [5] 0.928% | Potency [6]

O=C(O)CO.[NH2-].[NH2-].[Pt+2]
inactive: Potency [1] | Potency [2] | Potency [7] | Potency [3] | Potency [4] | max activation [5] -2.14% | Potency [6]

CC(CN1c2ccccc2Sc2cccnc21)N(C)C (stereo unspecified)
active: Potency [6] 3.98 µM
inactive: Potency [1] | Potency [2] | Potency [7] | Potency [3] | Potency [4] | max activation [5] -2.44%

C[C@H](CCCC(C)(C)O)[C@H]1CC[C@H]2[C@@H]3CC=C4C[C@@H](O)CC[C@]4(C)[C@H]3CC[C@]12C
inactive: Potency [1] | Potency [2] | Potency [7] | Potency [3] | Potency [4] | max activation [5] -4.18% | Potency [6]

Nc1ncnc2c1ncn2CCOCP(=O)(O)O
inactive: Potency [1] | Potency [2] | Potency [7] | Potency [3] | Potency [4] | max activation [5] -0.588% | Potency [6]

CCC(C)[C@@H](N)C(=O)O (stereo partly specified)
inactive: Potency [1] | Potency [2] | Potency [7] | Potency [3] | Potency [4] | max activation [5] -2.74% | Potency [6]

Cc1cc(C)c(NC(=O)C[C@H](CC(=O)O)c2cccc3ccccc23)c(C(=O)N2CCC3(CCCC3)CC2)c1
inactive: Potency [1] | Potency [2] | Potency [7] | Potency [3] | Potency [4] | max activation [5] 1.3% | Potency [6]

C=CCN1CCCC1CNC(=O)c1cc(S(N)(=O)=O)cc(OC)c1OC (stereo unspecified)
inactive: Potency [1] | Potency [7] | Potency [3] | Potency [4] | max activation [5] -5.9%
active: Potency [6] 14.1 µM

COc1ccc2cc([C@H](C)CO)ccc2c1
inactive: Potency [1] | Potency [7] | Potency [3] | Potency [4] | max activation [5] -2.68% | Potency [6]

CCCCCCCCCCCCCCCC(=O)OC[C@@H](O)[C@H]1OC[C@H](O)[C@H]1O
inactive: Potency [1] | Potency [2] | Potency [7] | Potency [3] | Potency [4] | max activation [5] 2.9% | Potency [6]

CNc1cc(OC)c(C(=O)N[C@H]2CCN(Cc3ccccc3)[C@H]2C)cc1Cl
inactive: Potency [1] | Potency [2] | Potency [7] | Potency [3] | Potency [4] | max activation [5] -1.71% | Potency [6]

CSc1nc2cc(Oc3cccc(Cl)c3Cl)c(Cl)cc2[nH]1
inactive: Potency [1] | Potency [7] | Potency [3] | Potency [4] | max activation [5] -0.842% | Potency [6]

C#C[C@]1(O)CC[C@H]2[C@@H]3CCC4=CCCC[C@@H]4[C@H]3C(=C)C[C@@]21CC
inactive: Potency [1] | Potency [2] | Potency [3] | Potency [4] | max activation [5] -4.59% | Potency [6]

CO[C@H]1O[C@@H]2O[C@@]3(C)CC[C@H]4[C@H](C)CC[C@@H]([C@H]1C)[C@@]24OO3
inactive: Potency [1] | Potency [2] | Potency [3] | Potency [4] | max activation [5] -2.27% | Potency [6]

CC1C(=O)CC2C3(C)CCC2(C(C)C(=O)O)C(=O)C13 (stereo unspecified)
inactive: Potency [1] | Potency [3] | Potency [4] | max activation [5] 0.0537% | Potency [6]

Cc1cc(C(=O)NNCc2ccccc2)no1
inactive: Potency [1] | Potency [7] | Potency [3] | Potency [4] | max activation [5] -1.39% | Potency [6]

OC1OC[C@@H](O)[C@H](O)[C@@H]1O (stereo partly specified)
inactive: Potency [1] | Potency [2] | Potency [7] | Potency [3] | Potency [4] | max activation [5] 0.988% | Potency [6]

O=C1NC(=O)[C@H]2[C@@H]1[C@@H]1C=C[C@H]2C1
inactive: Potency [1] | Potency [2] | Potency [7] | Potency [3] | Potency [4] | max activation [5] -2.18% | Potency [6]

CC(=O)Nc1ccc(OC(=O)c2ccccc2O)cc1
inactive: Potency [1] | Potency [2] | Potency [7] | Potency [3] | Potency [4] | max activation [5] -2.95% | Potency [6]

C=C1CC[C@H](O)CC1=C/C=C1\CCC[C@]2(C)[C@@H]([C@H](C)CC[C@@H](O)C(C)(C)O)CC[C@@H]12
inactive: Potency [1] | Potency [7] | Potency [4] | max activation [5] 5.8% | Potency [6]

CO[C@H]1C[C@@H]2CC[C@@H](C)[C@@](O)(O2)C(=O)C(=O)N2CCCC[C@H]2C(=O)O[C@H]([C@H](C)C[C@@H]2CC[C@@H](OC(=O)C(C)(CO)CO)[C@H](OC)C2)CC(=O)[C@H](C)/C=C(\C)[C@@H](O)[C@@H](OC)C(=O)[C@H](C)C[C@H](C)/C=C/C=C/C=C/1C
inactive: Potency [1] | Potency [2] | Potency [7] | Potency [3] | Potency [4] | max activation [5] 0.976% | Potency [6]

CC1(C)[C@@H]2CC[C@@]1(C)[C@H](OC(=O)CSC#N)C2
inactive: Potency [1] | Potency [2] | Potency [7] | Potency [3] | Potency [4] | max activation [5] 7.49% | Potency [6]

CCCCCCCCCCCCCCCCOCCOCCOCCOCCOCCOCCOCCOCCOCCOCCOCCOCCOCCOCCOCCOCCOCCOCCOCCOCCO
inactive: Potency [2] | Potency [4] | max activation [5] -15.6% | Potency [6]

CCCCCc1ccc(C)cc1O
inactive: Potency [1] | Potency [3] | Potency [4] | max activation [5] 4.82% | Potency [6]

COc1cc2c(cc1OC)CC(=O)N(CCCN(C)C[C@H]1Cc3cc(OC)c(OC)cc31)CC2
inactive: Potency [1] | Potency [2] | Potency [7] | Potency [3] | Potency [4] | max activation [5] -0.416% | Potency [6]

CO[C@H]1C=CO[C@@]2(C)Oc3c(C)c(O)c4c(O)c(c5c(nc6cc(C)ccn65)c4c3C2=O)NC(=O)/C(C)=C\C=C[C@H](C)[C@H](O)[C@@H](C)[C@@H](O)[C@@H](C)[C@H](OC(C)=O)[C@@H]1C
inactive: Potency [4] | max activation [5] -6.53%
active: Potency [8] 10 µM

COc1ccc2c(=O)c(C)c(-c3ccccc3)oc2c1CN(C)C
inactive: Potency [1] | Potency [7] | Potency [3] | Potency [4] | max activation [5] -1.96%
active: Potency [2] 11.9 µM

CN(C)C=Nc1c(I)cc(I)c(CCC(=O)O)c1I
inactive: Potency [1] | Potency [2] | Potency [7] | Potency [4] | max activation [5] -2.71%
active: Potency [8] 14.1 µM

O=C(O)[C@H](CC(=O)N1C[C@H]2CCCC[C@H]2C1)Cc1ccccc1
inactive: Potency [1] | Potency [2] | Potency [7] | Potency [3] | Potency [4] | max activation [5] -2.62%

C[C@]12CCC(=O)C=C1CC[C@@H]1[C@@H]2[C@@H](O)C[C@@]2(C)[C@H]1CC[C@]2(O)C(=O)COP(=O)(O)O
inactive: Potency [1] | Potency [3] | Potency [4] | max activation [5] 11.6%

CN[C@@H]1[C@@H](O)[C@@H](O[C@@H]2[C@@H](O)[C@H](O[C@H]3O[C@H](CN)[C@@H](O)[C@H](O)[C@H]3O)[C@@H](N)C[C@H]2NC(=O)C(O)CN)OC[C@]1(C)O (stereo partly specified)
inactive: Potency [1] | Potency [2] | Potency [7] | Potency [4] | max activation [5] -5.41% | Potency [8]

NC(=O)Oc1ccc(Cc2ccccc2)cc1
inactive: Potency [1] | Potency [2] | Potency [7] | Potency [3] | Potency [4] | max activation [5] -0.809% | Potency [8]
